In PubChem BioAssay (NCATS):
Inconclusive results are not listed. A call without a number means that no potency is given here. Active and inactive are the calls of the source. Calls come from the whole dose curve; as a rule, active = well fitted cell-killing curve with a large enough effect; inconclusive = small, poorly fitted or top-dose-only effect; inactive = flat fitted curve, though single readings scatter.

assay: qHTS assay to identify small molecule inhibitors of chordoma cells - UCH-2 (AID 1259356); conditions: UCH-2 chordoma viability, CellTiter-Glo ATP luminescence, 48 h; series mostly up to 46.1 µM

Compound | Potency
CCC(CC)(CC(=O)Nc1cccc(/C=C/c2nc(C3CCC3)cs2)c1)C(=O)O | inactive
CC(C)Cn1cnc2c1c(=O)n(C)c(=O)n2C | inactive
CN1CCN(CCC(=O)N2c3ccccc3Sc3ccc(C(F)(F)F)cc32)CC1 | inactive
Nc1nc(N)c(-c2ccccc2)s1 | inactive
O=[N+]([O-])c1ccc(/C=N\O)o1 | inactive
CC(C)Cc1ccc(CC(=O)O)cc1 | inactive
O=C(N/N=C/c1ccc([N+](=O)[O-])o1)c1ccc(O)cc1 | inactive
FC1(F)C(F)(F)C(F)(F)C2(F)C(F)(F)C(F)(F)C(F)(F)C(F)(F)C2(F)C1(F)F (stereo not drawn) | inactive
O=C(CCN1CCN2CCCC2C1)N1c2ccccc2Sc2ccc(Cl)cc21 (stereo not drawn) | inactive
N=C(N)N1CCc2ccccc2C1 | inactive
COc1cc([C@H]2Oc3cc([C@H]4Oc5cc(O)cc(O)c5C(=O)[C@@H]4O)ccc3O[C@@H]2CO)ccc1O | inactive
c1ccc(CC2=NCCN2)cc1 | inactive
OCCOCCN1CCN(C2=Nc3ccccc3Sc3ccccc32)CC1 | inactive
O=C(Nc1ncc([N+](=O)[O-])s1)c1cccs1 | inactive
COc1ccc(CCN(C)CCCN2CCc3cc(OC)c(OC)cc3CC2=O)cc1OC | inactive
COc1ccc(S(=O)(=O)N2c3ccc(Cl)cc3[C@@](O)(c3ccccc3Cl)[C@H]2C(=O)N2CCC[C@@H]2C(N)=O)cc1OC | inactive
CCOc1ccccc1OCCN[C@H](C)Cc1ccc(OC)c(S(N)(=O)=O)c1 | inactive
CCc1nn(CCCN2CCN(c3cccc(Cl)c3)CC2)c(=O)n1CCOc1ccccc1 | inactive
